Rows were chosen to be rich in hits. Some 1.7% of all compounds tested hit in one or more screens of this group.
KCNH2 WT inh: blocks the wildtype human KCNH2 potassium channel | Q12809 | U2OS, BacMam KCNH2, thallium flux FluxOr; hits give low values | activity change, % at 1.84 µM | 340,000 tested, 0.37% active | AID 720551;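 active = maximum activity change below -70%; inconclusive = maximum activity change between -70% and -50%; inactive = maximum activity change above -50%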
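U2OS cells transduced with wild-type KCNH2 virus are loaded with FluxOr dye for 45 min, and thallium flux is measured in kinetic reads before and after stimulation buffer. Rate constants are normalized to DMSO controls.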
Coupling enz: coupling enzyme interference in Giardia aldolase counter-screen | coupling enzyme system counterscreen, AmpLite Red fluorescence | activity change, negative = inhibition, % at 58.2 µM, hits read low | 290,000 tested, 0.67% active; in the data active = activity change below about -30%
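Fluorescence at 525 nm excitation and 598 nm emission measured inhibition of the coupled detection system without aldolase. Compounds (at 57.5 uM final) were preincubated 10 min at room temperature with coupling enzyme reagent before a 20 min substrate/AmpLite Red step.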
Giardia killer: kills Giardia lamblia. Giardia lamblia trophozoite viability. activity change, % at 7.66 µM, hits read low. 340,000 tested, 0.15% active. AID 540267; in the data active = activity change below about -80%; inconclusive = between about -30% and that limit;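 note: parasites exposed to compound for two days anaerobically before the ATP read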
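Killing of trophozoites was scored by loss of ATP luminescence after a 48 hrs anaerobic exposure to compounds at 37 deg C, using 100 cells per well.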
USP1 inh: USP1/UAF1 (human) deubiquitinase inhibition; 390,000 tested, 0.23% active; recombinant USP1/UAF1, Ub-Rhodamine cleavage fluorescence; Potency, µM (doses to about 57.1 µM), actives largely listed as inhibitors; AID 743255; O94782; active = well fitted inhibition curve with a large enough effect; inconclusive = small, poorly fitted or top-dose-only effect; inactive = no such curve, though single readings can be large or run the other way; note: nearly all actives have a fitted effect of over 60% in size
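USP1/UAF1 complex (1 nM) preincubated 15 min at room temperature with compound, then Ub-Rho substrate (150 nM final) added. Kinetic fluorescence at 480/540 nm over 6 reads at 60 s intervals; 50 mM HEPES pH 7.8, 0.5 mM EDTA, 0.1 mg/ml BSA, 1 mM TCEP, 0.01% Tween-20.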
KCNH2 3.1 block: KCNH2 3.1 (human) potassium channel inhibition; U2OS KCNH2 3.1, thallium flux FluxOr; hits give low values; activity change, % (tested at about 1.8 µM); 340,000 tested, 0.95% active; AID 720553;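 active = maximum activity change below -70%; inconclusive = maximum activity change from -70% to -50%; inactive = maximum activity change above -50%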;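 note: thallium influx rate constant from kinetic fluorescence after stimulation buffer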
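Channel expression came from 3.1 mutant virus (1.77 x 10^8 /mL) applied to suspended U2OS cells for 4 h. Flux was tracked with FluxOr dye plus Red40 quencher, and kinetic rate constants normalized to controls.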
Each line names hits and unclear results; the compound was inactive in the other large screens.

CCC(C)(C)C(=O)Nc1cc([N+](=O)[O-])ccc1Cl	none
Cc1noc(C)c1COc1ccccc1C(=O)NNC(=O)c1ccccc1	none (no result: Coupling enz)
O=C(Nc1ccc(Cl)c(Cl)c1)C1CCN(C(=O)c2ccco2)CC1	none (no result: Coupling enz)
CSc1ccc(S(=O)(=O)NCc2ccc(C)cc2)cc1	KCNH2 3.1 block -78.2
O=[N+]([O-])c1ccc(/C=N/Nc2ccc3ccccc3c2)o1	Giardia killer inconclusive
COC(=O)N1C2CC(=O)O[C@@H]3c4cc5c(cc4[C@]1(C)[C@@]3(Br)c1ccccc12)OCO5	none (no result: KCNH2 WT inh, Giardia killer, USP1 inh, KCNH2 3.1 block)
N#Cc1cn(CCCOc2ccccc2)c2ccccc12	none
O=C(Nc1ccc(N2CCOCC2)c(Cl)c1)c1ccc([N+](=O)[O-])o1	Giardia killer -89.5
Cc1cc(C(=O)O)ccc1N/C=C1\CCCC(C)C1=O (configuration not stated)	none
O=C(O)c1cc(Cl)ccc1-c1ccc(/C=C/c2cc(C(F)(F)F)[nH]c(=O)n2)o1	USP1 inh 28µM
CCC1CN(CC(=O)NCc2cccc(Br)c2)c2ccccc2S1 (configuration not stated)	none (no result: KCNH2 WT inh, Coupling enz, Giardia killer, KCNH2 3.1 block)
O=C(O)CC/C(=N\NC(=O)c1ccccc1)c1cccs1	none
COc1ccc(C(=O)C2CCCN(Cc3cc(Cl)ccc3O)C2)c(OC)c1 (configuration not stated)	KCNH2 3.1 block -74.2
O=C(Nc1ccccc1N1CCN(C(=O)c2ccc(Cl)cc2)CC1)c1ccc(Br)cc1	KCNH2 3.1 block -90.8
CCOc1cccc(CN2CCCC(N3CCN(c4cccc(Cl)c4)CC3)C2)c1O (configuration not stated)	KCNH2 3.1 block -81.9
COc1ccc(C)cc1N(C(=O)COc1ccccc1)c1nc2ccccc2s1	KCNH2 WT inh inconclusive, KCNH2 3.1 block -74
O=C(NCc1ccccc1C(F)(F)F)C12CN(Cc3ccccc3)CC1C(c1ccc([N+](=O)[O-])cc1)=NO2 (configuration not stated)	KCNH2 3.1 block -118.1
Cc1c(-c2cccc(NC(=O)Nc3ccccc3)c2)nc2ncccn12	none (no result: KCNH2 WT inh, Coupling enz, Giardia killer, KCNH2 3.1 block)
CC(=Nc1ccc(C)cc1C)c1sc2ccccc2c1O	Giardia killer inconclusive, USP1 inh 35µM
OCC1(Cc2ccccc2)CCN(CCCC2CCCC2)CC1	KCNH2 3.1 block -75.0
CCOc1ccccc1CN1CCNC(=O)C1CC(=O)N(C)Cc1nonc1C (configuration not stated)	none (no result: Coupling enz)
Cc1ccc(NC(=O)C2CCN(C(=O)c3ccco3)CC2)cc1	KCNH2 3.1 block -85
CCCCNc1c2c3c(cccc3n(C)c1=O)C(=O)c1ccccc1-2	none
CN1CCS/C1=C/C=C1\SC(=S)N(CC(=O)O)C1=O	USP1 inh 25µM (no result: KCNH2 3.1 block)
COc1ccc(CCn2c(=S)[nH]c(=O)c3[nH]cnc32)cc1OC	none (no result: KCNH2 WT inh, Coupling enz, USP1 inh, KCNH2 3.1 block)
Cc1cccc(CSc2ncccc2C(=O)O)c1	KCNH2 WT inh -87
CC1CC(C)CN(C(=O)COC(=O)/C=C/c2cccc([N+](=O)[O-])c2)C1 (configuration not stated)	KCNH2 3.1 block -109 (no result: Coupling enz)
Cc1ccc(NC(=O)c2ccc([N+](=O)[O-])o2)cc1S(=O)(=O)N1CCOCC1	Giardia killer -90.8
CCN(CC)c1ccc(NC(=O)c2cc(C)nc3c2c(C)nn3-c2ccc(C)cc2)c(C)c1	none (no result: KCNH2 WT inh, Coupling enz, Giardia killer, KCNH2 3.1 block)
O=C(Nc1ccc(F)cc1)c1oc2ccccc2c1NC(=O)C12CC3CC(CC(C3)C1)C2	none (no result: KCNH2 WT inh, Coupling enz, Giardia killer, KCNH2 3.1 block)
CC(=O)Oc1cc(-c2coc3cc(OC(C)=O)c(OC(C)=O)c(OC(C)=O)c3c2=O)cc(OC(C)=O)c1OC(C)=O	Coupling enz -51 (no result: KCNH2 WT inh, Giardia killer, USP1 inh, KCNH2 3.1 block)
C/C=C(\C)C(=O)O[C@H]1C[C@@]2(C)CCC(C(C)C)C2(O)CC[C@@]1(C)O (some centres not stated)	none (no result: KCNH2 WT inh, Giardia killer, USP1 inh, KCNH2 3.1 block)
COc1cccc(CNC(=O)Cn2cc3c(n2)-c2c(oc(C(=O)N4CCOCC4)c2C)CC3)c1	none (no result: KCNH2 WT inh, Coupling enz, Giardia killer, KCNH2 3.1 block)
Cc1c(C(=O)c2ccc(Cl)cc2[N+](=O)[O-])c2ccccn2c1CCC#N	Giardia killer -100.5
COC(=O)c1cc(NC(=O)CC2CCCC2)cc(C(=O)OC)c1	KCNH2 3.1 block -73

Source: PubChem BioAssay
